EBV LMP1 NFkB: reduces LMP1-driven NF-kappaB luciferase signal; AID 504558; inhibition, % at 12.5 µM; hit rate 0.69% among 350,000; LMP1-induced NF-kappaB luciferase reporter cells, luminescence; in the data active means inhibition above about 41%; inconclusive means no clear call, values can overlap the other calls;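 further: 0% = neutral control wells and 100% = reference inhibitor control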
LGR2 antag: Drosophila LGR2 receptor signaling inhibition. hit rate 0.35% among 380,000. inhibition, % at 9.99 µM. HEK293 LGR2, CRE-luciferase, bursicon-stimulated, 4 h;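 active means drop in luminescence signal, shown as inhibition above about 50% in the replicate tests, limit read from the data, passing the limit was not always enough; inconclusive means probably only some replicates passing the limit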;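 further: agonist challenge used bursicon conditioned medium at about half maximal strength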
TWEAK-Fn14 inh: inhibitors of TWEAK-Fn14 interaction signaling; TWEAK-stimulated Fn14 reporter cells, luciferase luminescence, 8 h; inhibition, % at 10 µM; hit rate 2% among 360,000; in the data active means inhibition above about 50%
HSF1 inh: HSF1 inhibition | NIH3T3-HGL HSE-luciferase, MG132-induced, luminescence 8 h; hits give low values | hit rate 0.77% among 300,000 | activity change, negative = inhibition, % at 7.5 µM (by protocol);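 active means more than half of replicate wells show activity change below -50%, luminescence cut by over half; inconclusive means some wells, but at most half, below -50%; inactive means no replicate well below -50%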;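 further: luciferase reports HSF-1 transcriptional activity via heat shock element; 0% = median of DMSO wells and -100% = zero luminescence signal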
TROY NFkB inh: inhibitors of TROY-dependent NF-kB signaling; AID 1347056; Q293 LMP1-TROYcd NF-kB luciferase reporter, 4 h; inhibition, % at 10 µM; hit rate 0.98% among 360,000;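 active means compounds whose plate-normalised and pattern-corrected inhibition of the luciferase reporter signal at the single screening dose is 50% or more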
HSF1 activator: increases HSF-1 driven luciferase reporter signal; NIH3T3-HGL HSF-1 luciferase reporter, MG132, 8 h; 100% = twice DMSO control signal; activation, % at 9 µM; hit rate 1.7% among 300,000; AID 504408;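 active means mean replicate activation of at least 50% with a set share of replicates each reaching 50%; inconclusive means only one of those two conditions met; inactive means mean below 50% and too few replicates reaching it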;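 further: 0% = median of the neutral control wells and 100% = twice that signal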
Numbers without * were called inactive. Only some compounds are listed: those with a hit (about 3.6% of all), similar ones and a draw of the others.

O=C(N[C@H]1CC[C@H](CCn2cc(-c3ccccn3)nn2)O[C@H]1CO)c1ccc(F)cc1 was read as LGR2 antag 0.
For C[C@@H]1CN([C@@H](C)CO)C(=O)Cc2cc(NC(=O)CCN3CCOCC3)ccc2O[C@H]1CN(C)Cc1ccc(C(=O)O)cc1 the results were LGR2 antag 15.
Screening O=C(Nc1nc(-c2cccs2)c(C(=O)C(F)(F)F)s1)c1ccco1 returned EBV LMP1 NFkB 5, LGR2 antag -8, TWEAK-Fn14 inh -8, HSF1 inh -1, TROY NFkB inh 14 and HSF1 activator -11.
`COc1ccc(N=Cc2oc3ccc4ccccc4c3c2O)cc1` gave EBV LMP1 NFkB -46, LGR2 antag -93, TWEAK-Fn14 inh -46, HSF1 inh 10, TROY NFkB inh -38 and HSF1 activator 9.
For Cc1ccc(Nc2nnc(SCC(=O)Nc3ccc(S(=O)(=O)N4CCOCC4)cc3)s2)cc1 the results were EBV LMP1 NFkB -13, TWEAK-Fn14 inh 32, HSF1 inh 15, TROY NFkB inh 22 and HSF1 activator 72*.
`COc1ccc(/C=N/NC(=O)c2cccnc2)c(C(=O)O)c1OC` gave EBV LMP1 NFkB -6, LGR2 antag 4, TWEAK-Fn14 inh 0, HSF1 inh 29, TROY NFkB inh -10 and HSF1 activator 73*.
For Cn1cc(Cl)c(C(=O)Nc2nc3ccccc3s2)n1 the results were EBV LMP1 NFkB 2, TWEAK-Fn14 inh 57*, HSF1 inh 13, TROY NFkB inh 7 and HSF1 activator 19.
CCCCN1C(=O)c2ccc(C(=O)Nc3ccc(C)c(S(=O)(=O)N(C)C)c3)cc2C1=O was read as EBV LMP1 NFkB 11, LGR2 antag inconclusive, TWEAK-Fn14 inh 91*, HSF1 inh 1, TROY NFkB inh 55* and HSF1 activator -4.
Screening CCCC(=O)Nc1ccc2c(c1)OC[C@@H](C)N(C(=O)CC)C[C@H](C)[C@H](OC)CN(C)C2=O returned LGR2 antag -2.
CCCNC(=O)N1C[C@@H](C)[C@@H](OC)CN(C)C(=O)c2ccc(NS(=O)(=O)CC(F)(F)F)cc2OC[C@H]1C was read as LGR2 antag 9.
`Cc1noc(C)c1S(=O)(=O)Nc1ccc2c(c1)CC(=O)N([C@H](C)CO)C[C@@H](C)[C@H](CN(C)Cc1ccc3c(c1)OCO3)O2` gave LGR2 antag -2.
Screening Cc1cc(C)c2c(n1)sc1c(=O)[nH]c(SCc3ccccc3)nc12 returned EBV LMP1 NFkB -1, TWEAK-Fn14 inh -1, HSF1 inh -89*, TROY NFkB inh 8 and HSF1 activator -91.
For Oc1ccccc1-c1cc(-c2cccc(F)c2)n[nH]1 the results were EBV LMP1 NFkB -68, TWEAK-Fn14 inh 10, HSF1 inh 15, TROY NFkB inh -47 and HSF1 activator 6.
`COC(=O)C1=C(C)NC(=O)NC1c1ccc(N2CCC(c3ccccc3)=N2)cc1` (stereo unspecified) gave EBV LMP1 NFkB -4, LGR2 antag 2, TWEAK-Fn14 inh 41, HSF1 inh -1, TROY NFkB inh 52* and HSF1 activator 0.
For CCN(CC)C(=O)[C@]1(c2ccccc2)C[C@@H]1CN the results were HSF1 inh -1 and HSF1 activator -14.
`O=C(C#Cc1ccccc1)Nc1cccc(F)c1` gave EBV LMP1 NFkB -50, LGR2 antag -81, TWEAK-Fn14 inh 70*, HSF1 inh 44, TROY NFkB inh -1 and HSF1 activator 82*.
`COc1cc2cc(NC(C)=O)cc(NCc3ccccc3)c2cc1OC` gave EBV LMP1 NFkB -20, LGR2 antag 0, TWEAK-Fn14 inh -6, HSF1 inh 28, TROY NFkB inh 59* and HSF1 activator 66*.
Screening CCN1CCN(C(=O)CN2C(=O)c3ccccc3S2(=O)=O)CC1 returned EBV LMP1 NFkB -36, LGR2 antag -95, TWEAK-Fn14 inh 28, HSF1 inh -6, TROY NFkB inh 62* and HSF1 activator -7.
Screening C[C@H](CO)N1C[C@H](C)[C@H](CN(C)C(=O)Nc2ccc(C(F)(F)F)cc2)Oc2ccc(NC(=O)NC3CCCCC3)cc2C1=O returned LGR2 antag 2.
CO[C@H]1CN(C)C(=O)c2cc(NC(=O)C3CC3)ccc2OC[C@@H](C)N(C(=O)C2CCCCC2)C[C@@H]1C was read as LGR2 antag 19.
[O-]C(=C(C(=S)Nc1cccc2ccccc12)[n+]1ccccc1)c1ccc2c(c1)OCCO2 was read as EBV LMP1 NFkB -7, TWEAK-Fn14 inh 103* and TROY NFkB inh 79*.
`COc1ccccc1NC(=O)N1[C@@H]2CNC[C@H]1C2c1ccc(-c2ccccc2OC)cc1` (stereo partly specified) gave LGR2 antag 13.
Screening CC(C)Oc1ccc(CNC(=O)CC(c2ccccc2)c2cc(Cl)ccc2O)cc1 (stereo unspecified) returned EBV LMP1 NFkB -2, LGR2 antag inconclusive, TWEAK-Fn14 inh 47, HSF1 inh 7, TROY NFkB inh 56* and HSF1 activator 39.
`Cc1ccc(C(=O)N2CCCC(Nc3ccc(F)cc3)C2)cc1C` (stereo unspecified) gave EBV LMP1 NFkB -12, LGR2 antag 6, TWEAK-Fn14 inh 3, HSF1 inh -71*, TROY NFkB inh -10 and HSF1 activator -76.
Screening CCN(CC)S(=O)(=O)c1cc(NC(=O)Cn2ncc(Cl)c(Cl)c2=O)ccc1C returned EBV LMP1 NFkB -60, LGR2 antag 25, TWEAK-Fn14 inh 98*, HSF1 inh 81, TROY NFkB inh 89* and HSF1 activator 120*.
Screening Cc1ccsc1/C=C/c1ccc2ccccc2n1 returned EBV LMP1 NFkB 70*, TWEAK-Fn14 inh 52*, HSF1 inh -24, TROY NFkB inh 47 and HSF1 activator -35.
Screening CCOc1cc(C(c2c(C)[nH][nH]c2=O)c2c(C)[nH][nH]c2=O)ccc1OCc1ccc([N+](=O)[O-])cc1 returned EBV LMP1 NFkB 5, TWEAK-Fn14 inh -17, HSF1 inh 95, TROY NFkB inh -4 and HSF1 activator 129*.
For Cc1ccc(/C=C2/SC(=S)N(c3ccc(S(=O)(=O)Nc4nccs4)cc3)C2=O)cc1 the results were EBV LMP1 NFkB 67*, LGR2 antag 30, TWEAK-Fn14 inh 64*, HSF1 inh 1, TROY NFkB inh 61* and HSF1 activator 7.
`O=C(N[C@@H]1CC[C@H](CCNS(=O)(=O)c2ccc(F)cc2)O[C@@H]1CO)C1CCOCC1` gave LGR2 antag 6.
For Cc1cccc(Oc2ccc(NC(=O)c3ccccc3C(=O)O)cc2)c1 the results were EBV LMP1 NFkB -9, LGR2 antag -17, TWEAK-Fn14 inh 8, HSF1 inh -6, TROY NFkB inh -29 and HSF1 activator -26.
Cc1ccc(NC2=NC3(CCCC3)N=C(N)N2)c(C)c1 was read as EBV LMP1 NFkB -3, LGR2 antag 4, TWEAK-Fn14 inh 10, HSF1 inh 66, TROY NFkB inh 4 and HSF1 activator 83*.
For O=C(O)CCc1ccc(-c2ccc(F)cc2)n1CC(=O)O the results were EBV LMP1 NFkB 4, TWEAK-Fn14 inh 4, HSF1 inh 4, TROY NFkB inh -6 and HSF1 activator -9.
For Cc1nn(-c2ccccc2)c(Cl)c1/C=N/NC(N)=O the results were EBV LMP1 NFkB -1, LGR2 antag -17, TWEAK-Fn14 inh -26, HSF1 inh -11, TROY NFkB inh -47 and HSF1 activator 3.
